Screens deposited in PubChem by National Center for Advancing Translational Sciences (NCATS).
Rows were chosen to be rich in hits. Some 9.3% of all compounds tested hit in one or more screens of this group.
ELG1 DNA repair: qHTS screen for small molecules that inhibit ELG1-dependent DNA repair in human embryonic kidney (HEK293T) cells expressing luciferase-tagged ELG1; HEK293T ELG1-luciferase reporter, luminescence, 16 h; DNA damage induced by 5-fluorouridine; Potency, µM (doses to about 46.1 µM), for inactives: top-dose activity change, negative = inhibition, most hits filed as inhibitors; hit rate 2.3% among 330,000; also: % is scaled to controls: 0 for no effect and ±100 for the full control effect; nearly all actives have a fitted effect of over 55% in size
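DMSO vehicle served as the neutral condition. Each well held 2,000 cells given 5-fluorouridine plus compound; after 16 hr at 37 °C/5% CO2, ONE-Glo was added and luciferase measured 30 min later.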
NPC1 prom act: qHTS Assay for NPC1 Promoter Activators; hit rate 2.4% among 320,000; Potency, µM (highest dose often 9.22 µM), inactives show at the highest dose activation, hits mostly activators; Huh7 NPC1 promoter luciferase reporter, 24 h; AID 485313, 2010; also: % of control where 0% means no effect; nearly all actives have a fitted effect of over 60% in size
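Cells: Huh7 expressing luciferase under the NPC1 promoter, 1500/well. Seeded 2 h, compound added, incubated 24 h at 37 °C. Luciferase reagent, 10 min ambient, then luminescence.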
Rab9 prom act: qHTS Assay for Rab9 Promoter Activators; Huh7 Rab9 promoter-luciferase reporter, luminescence, 24 h; Potency, µM (titrated, usually from 9.22 µM), for inactives: at the highest dose activation, negative = inhibition, most hits filed as activators; hit rate 2.8% among 320,000; also: % of control where 0% means no effect; nearly all actives have a fitted effect of over 60% in size
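Huh7 cells stably carrying a Rab9 promoter-luciferase reporter, 1500 cells per well in OP-MEM I with 10% FBS, treated with compound 24 hours at 37C. Luciferase activity read by luminescence after 10 minutes with Amplite reagent.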
SMN2 splice enh: qHTS Assay for Enhancers of SMN2 Splice Variant Expression. HEK293 SMN2-luciferase splicing reporter, luminescence, 30-36 h. Potency, µM (titrated, usually from 46.1 µM), without a hit: at the highest dose activity change, positive = activation, most hits filed as activators. hit rate 2.8% among 210,000. AID 1458, 2008; also: % of control where 0% means no effect; nearly all actives have a fitted effect of over 55% in size
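HEK293 cells carry an SMN2 minigene-luciferase reporter in which exon 7 inclusion puts luciferase in frame. Cells were seeded at 2000 cells/well, attached for 10-12 hours, then exposed to compounds for 30-36 hours at 37C before ONE-Glo luminescence.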
ELG1 genotoxic: qHTS screen for small molecules that induce genotoxicity in human embryonic kidney (HEK293T) cells expressing luciferase-tagged ELG1; HEK293T ELG1-luciferase reporter, luminescence, 16 h; Potency, µM (highest dose often 46 µM), for the others: top-dose activity change, positive = activation, actives largely listed as activators; hit rate 1.3% among 330,000; AID 504466, 2011; also: % of control where 0% means no effect; nearly all actives have a fitted effect of over 60% in size
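HEK293T cells expressing luciferase-tagged ELG1 were exposed to compound or DMSO vehicle for 16 hr at 37 °C and 5% CO2. Luciferase activity was then measured with ONE-Glo after 30 min at room temperature.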
FLuc modulator: qHTS profiling assay for firefly luciferase inhibitor/activator using purifed enzyme and Km concentrations of substrates (counterscreen for miR-21 project). purified FLuc, Km substrates, luminescence inhibition. hit rate 6.9% among 360,000. Luciferin 4-monooxygenase (Photinus pyralis), P08659. Potency, µM (doses to about 57.5 µM), without a hit: top-dose activity change, negative = inhibition, hits mostly inhibitors;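 also: plate controls were vehicle for no effect and reference inhibitor for full effect; nearly all actives have a fitted effect of over 55% in size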
Target sequence (P08659 whole entry, looked up): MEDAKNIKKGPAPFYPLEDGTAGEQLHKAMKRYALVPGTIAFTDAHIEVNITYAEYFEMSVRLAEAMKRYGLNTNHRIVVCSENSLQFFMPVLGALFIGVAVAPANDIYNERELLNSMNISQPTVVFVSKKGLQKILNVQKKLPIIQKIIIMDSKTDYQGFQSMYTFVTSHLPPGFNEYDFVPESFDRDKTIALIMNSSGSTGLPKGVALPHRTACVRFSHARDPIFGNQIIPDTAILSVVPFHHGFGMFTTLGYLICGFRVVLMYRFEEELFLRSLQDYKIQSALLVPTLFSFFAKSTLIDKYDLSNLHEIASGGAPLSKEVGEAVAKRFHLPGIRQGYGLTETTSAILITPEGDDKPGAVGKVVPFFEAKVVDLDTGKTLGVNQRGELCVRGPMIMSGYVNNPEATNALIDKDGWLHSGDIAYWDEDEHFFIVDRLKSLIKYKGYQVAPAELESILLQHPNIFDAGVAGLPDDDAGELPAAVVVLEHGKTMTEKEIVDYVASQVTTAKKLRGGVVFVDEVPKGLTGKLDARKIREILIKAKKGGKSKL
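Purified P. pyralis luciferase (10nM final) with 10uM D-luciferin and 10uM ATP (Km levels) in 50mM Tris acetate pH 7.5, 10mM Mg acetate, 0.01% Tween-20, 0.05% BSA; qHTS 6-point titration, ~60 µM downward; luminescence read.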
An asterisk follows results filed as active; ? = inconclusive; / = not tested or not shown; [ ] = remark or other dose. Calls follow the shape of the dose curve; as a rule, active = well fitted curve in the direction sought with a large enough effect; inconclusive = small, poorly fitted or top-dose-only effect, or another doubt; inactive = no such curve, though single readings can be large; an effect the other way counts as inactive or inconclusive. Potency is read from the fitted curve at half-maximal effect.

SMILES	ELG1 DNA repair	NPC1 prom act	Rab9 prom act	SMN2 splice enh	ELG1 genotoxic	FLuc modulator
COC(=O)Cn1c(=NC(=O)c2cc(OC)cc(OC)c2)sc2cc(OC)ccc21	?	-3%	2%	2%	-5%	11%
CCN(C[C@H]1N[C@@](Cc2ccccc2)(C(=O)OC)[C@H]2C(=O)N(C)C(=O)[C@@H]12)C(=O)Nc1ccc(C)cc1	2%	/	/	/	4%	/
O=C(Nc1cccc2ncccc12)c1ccc(-c2ccc(Br)cc2)o1	?	25%	6%	-21%	-6%	11µM*
COCC(=O)N1CCC(Oc2ccc(C(=O)NC(C)c3nccs3)cc2)CC1 (configuration not stated)	5%	-4%	4%	/	1%	3%
CN1CCN(C(=O)c2ccc3c(c2)NC(=O)/C(=C/c2ccccc2)S3)CC1	-11%	-17%	-3%	/	3%[9.26 µM]	-5%
CC1CCN(C(=O)CSc2nnc(CNC(=O)COc3ccc(Cl)cc3)o2)CC1	-9%	-4%	1%	-15%	-4%	1%
CCCC(=O)c1ccc(N2CCCCC2)c(F)c1	?	?	?	-7%	?	13µM*
Cc1ccc(-c2cc3ncc(C#N)c(N)n3n2)cc1	?	2.8µM*	2.8µM*	?	?	-19%
O=C(CSc1nnc(NC(=O)c2ccccc2F)s1)NCC1CCCO1 (configuration not stated)	?	?	?	/	?	12µM*
CCCCCNC(=O)C(C#N)c1nc2ccccc2nc1N1CCCC1 (configuration not stated)	14%	-1%	-3%	8%	-4%	4%
COc1ccc(-c2csc3nc(-c4ccc(F)cc4)oc(=O)c23)cc1	/	/	/	-9%	/	-2%
CCc1ccccc1Nc1ncnc2c1cnn2-c1ccc(Cl)cc1	/	/	/	/	/	12µM*
O=C(NCc1cccc(F)c1)c1ccc2nc(CCc3ccccc3)oc2c1	/	/	/	/	/	-15%
Cc1ccc(NC(=O)c2cc(S(=O)(=O)N3CCc4ccccc43)cn2C)cc1	-27%	-7%	-6%	/	1%	0%
COc1ccc(C(=O)Nc2noc3ccccc23)cc1	/	/	/	?	/	0.24µM*
Nc1cccc2c1C(=O)N(CCOc1ccccc1F)C2=O	?	0.35µM*	0.35µM*	/	0.41µM*	0.76µM*
Cc1cc(C)c2oc(-c3ccc(Cl)c(NC(=O)c4cccs4)c3)nc2c1	/	/	/	8%	/	4.3µM*
COc1ccc(S(=O)(=O)CCC(=O)NCCc2ccc(C)cc2)cc1	3%	-1%	-3%	5%	1%	2%
CCOc1ccc(CNC(=O)c2ccc3c(c2)N(Cc2ccccc2)CCS3)cc1	/	/	/	10%	/	-9%
Cn1c(=O)c2c(nc(Sc3ncccn3)n2Cc2ccccc2Cl)n(C)c1=O	?	1%	2%	-5%	-3%	-1%
CN(C)c1ncnc2sc(-c3ccccc3)cc12	?	3%	7%	/	15%	15µM*
N#C/C(=C\c1cn(CCOc2ccccc2)c2ccccc12)C(=O)NCC1CCCO1 (configuration not stated)	?	-2%	-2%	-8%	-5%	?
CC(Cc1cccnc1)NC(=O)c1cc(COc2ccc(F)cc2Cl)on1 (configuration not stated)	12%	-13%	9%	/	-2%	13µM*
Nc1ccccc1C(=O)N1CCc2ccccc21	?	?	?	/	11%	19µM*
Cc1ccc2c(c1)c1cccc3c1n2CCN3CCC(N)=O	?	3.2µM*	3.2µM*	20µM*	5µM*	6µM*
SMILES	ELG1 DNA repair	NPC1 prom act	Rab9 prom act	SMN2 splice enh	ELG1 genotoxic	FLuc modulator
CCOC(=O)C(Cc1c[nH]c2ccccc12)NC(=O)c1ccccc1Br (configuration not stated)	?	26%	24%	/	?	0.67µM*
N/C(Cc1ccc(Cl)cc1Cl)=N\OC(=O)c1cccs1	28%	4%	12%	-11%	0%	-20%
COC(=O)c1nnn(CC(=O)NC(=O)Nc2cccc(C)c2C)c1C(=O)OC	1%	-2%	-1%	0%	0%	-1%
COc1ccc2nc(NC(=O)c3cccc(S(=O)(=O)N4CCOCC4)c3)sc2c1	?	0%	4%	-29%	0%	11µM*
Cc1c(CC(=O)N2CCCCC2)c(=O)oc2cc(O)ccc12	/	/	/	-1%	/	1%
C=CCNC(=O)c1ccc(NC(=O)C2=CSCCO2)cc1	?	0.89µM*	0.79µM*	/	?	12µM*
Cc1cc(-c2ccc(F)cc2)nc2cc(C(N)=O)nn12	?	-1%	-3%	-3%	-11%	1%
c1nc(NCCN2CCOCC2)c2sc3nc(N4CCOCC4)c4c(c3c2n1)CCC4	23µM*	2%	-10%	-8%	-15%	-12%
Cc1nc2scc(-c3ccccc3)c2c(=O)n1N	-10%	-1%	-1%	8%	-7%	-1%
O=C(COC(=O)c1ccc(O)cc1)Nc1cccc(S(=O)(=O)N2CCCCC2)c1	0%	6%	-10%	/	-4%	?
O=C(c1cc(C2CC2)nc2ccccc12)N1N=C(C(F)F)CC1(O)C(F)F (configuration not stated)	3%	-3%	4%	-11%	0%	-2%
Cc1ccc2nc(NCc3ccccc3)c(C#N)cc2c1	3%	3%	2%	/	4%	-3%
CCC(C)NC(=O)c1cc(-c2ccc3c(c2)OCO3)on1 (configuration not stated)	?	0.89µM*	0.45µM*	/	?	3.4µM*
Cc1nn(C)cc1C(=O)Nc1cc(Oc2ccc(Cl)cc2)cc([N+](=O)[O-])c1	-3%	-3%	-6%	-16%	1%	0%
COC(=O)c1ccccc1NC(=O)c1c(O)c2c([nH]c1=O)CCCC2	4%	4%	3%	9%	2%	21µM*
COc1ccc(OS(=O)(=O)Cc2ccccc2)cc1	?	2%	21%	/	12%	?
c1ccc(C2Nc3ccccc3-c3nc4ccccc4n32)cc1 (configuration not stated)	?	3%	6%	26%	?	21µM*
CCOC(=O)C(Cc1ccc(O)cc1)NC(=O)CNC(=O)C(CC(C)C)NC(=O)OC(C)(C)C (configuration not stated)	8%	-1%	-1%	26%	-2%	5%
